Results on six compounds are retold here after PubChem BioAssay AID588445 (Southern Research Specialized Biocontainment Screening …, 2011).

Records with an inconclusive call do not appear. Activity calls are given as the source filed them. No rule for the calls is given here.

This experiment can be described thus: Vero cell cytotoxicity, dose response, cytotoxicity control for M. tuberculosis inhibitor project, purified and synthesized compounds, set 6 (AID 588445). As to conditions: cytotoxicity counter-screen; series mostly up to 100 µM. Background: A counterscreen serves to expose hits that act by an unwanted route or on another target.
Regarding `CCOC(=O)CSc1ncnc2c1cnn2-c1ccc(C)cc1C`, the compound was classed as inactive.

As for `CC(C)OC(=O)CSc1ncnc2c1cnn2-c1ccccc1`, the call was inactive. For `CC1CC(C)CN(C(=O)C2CCC(CNc3c(N4CCCCC4)c(=O)c3=O)CC2)C1` (stereo unspecified), the outcome was inactive. In the case of `COC(=O)CSc1ncnc2c1cnn2-c1ccc(C)cc1C`, the compound was called inactive. Next, `COc1ccc(N2CCN(C(=O)c3ccc(CNc4c(N5CCOCC5)c(=O)c4=O)cc3)CC2)cc1`: “inactive”; `CCOC(=O)CSc1ncnc2c1cnn2-c1ccccc1`: “inactive”.
